In the library only some 3.2% were active in any assay of this set; here they are far more common.
Tau filament bind: tau filament binding; P10636; recombinant tau filaments, thioflavin S fluorescence, 15 h; filaments grown with octadecylsulfate alongside compound; Potency, µM (highest dose often 57.1 µM), for the others: at the top dose activity change, negative = inhibition; 71,000 tested, 2% active;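 further: on the % scale 0 is the no-effect control and ±100 the full control effect; actives lower thioflavin S fluorescence by blocking filaments or displacing dye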
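ThS-based fibril read: tau 1 uM final, inducer ODS 30 uM final, 37 C for 15 h, ex 450/em 510 nm.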
Caspase-1 inhib: allosteric or competitive inhibitors of human caspase-1 | P29466 | Caspase-1 enzyme, Ac-WEHD-AFC fluorogenic rate | Potency, µM (series often up to 57.5 µM), without a hit: at the top dose activity change, negative = inhibition, hits mostly inhibitors | 75,000 tested, 0.03% active;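 further: plate controls were vehicle for no effect and no substrate for full effect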
Target sequence (P29466 120-297 limits assumed): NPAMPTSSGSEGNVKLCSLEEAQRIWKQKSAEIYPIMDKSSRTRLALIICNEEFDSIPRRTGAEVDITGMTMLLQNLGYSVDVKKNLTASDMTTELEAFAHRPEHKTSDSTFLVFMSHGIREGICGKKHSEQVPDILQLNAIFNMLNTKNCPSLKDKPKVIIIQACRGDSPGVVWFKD
Target sequence (P29466 317-404 limits assumed): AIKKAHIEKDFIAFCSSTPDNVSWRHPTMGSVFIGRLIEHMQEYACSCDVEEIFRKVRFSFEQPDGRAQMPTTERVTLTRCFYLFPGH
Casp7 inh: caspase-7 (human) inhibition, allosteric or competitive; P55210; recombinant caspase-7, Ac-DEVD-AFC fluorescence rate; Potency, µM (series often up to 57.5 µM), for inactives: at the highest dose activity change, negative = inhibition, usual class: inhibitors; 75,000 tested, 0.02% active; active means well fitted inhibition curve with a large enough effect in the main read-out, with a control signal flat, not every such curve was filed as active; inconclusive means small, poorly fitted or top-dose-only effect, or a change in a side signal; further: % of control where 0% means no effect
Target sequence (P55210 24-198 limits assumed): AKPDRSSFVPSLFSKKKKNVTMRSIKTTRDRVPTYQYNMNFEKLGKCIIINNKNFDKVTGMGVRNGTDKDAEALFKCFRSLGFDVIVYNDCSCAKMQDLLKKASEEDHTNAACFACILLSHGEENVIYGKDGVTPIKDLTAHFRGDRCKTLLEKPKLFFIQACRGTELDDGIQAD
Target sequence (P55210 207-303 limits assumed): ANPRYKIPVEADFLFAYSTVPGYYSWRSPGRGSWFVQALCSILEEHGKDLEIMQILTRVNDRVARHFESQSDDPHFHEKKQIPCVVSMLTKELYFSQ
DNA Pol III inh: DNA polymerase III holoenzyme inhibition. Potency, µM (doses to about 57.1 µM), for inactives: at the top dose activity change, negative = inhibition. reconstituted DNA polymerase III holoenzyme replication, biochemical. 71,000 tested, 0.25% active; further: on the % scale 0 is the no-effect control and ±100 the full control effect
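Reconstituted *E. coli* holoenzyme (0.35 nM Pol III, 1 nM beta, 154 nM SSB, 2 nM primase) was preincubated with compound for 15 min at RT. Synthesis on 1.4 nM ssM13Gori ran 35 min, then was stopped with PicoGreen/EDTA and read as dsDNA fluorescence.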
ALOX15 inhib: 15-hLO (ALOX15) enzyme inhibition; purified 15hLO-1, xylenol orange hydroperoxide absorbance; Potency, µM (doses to about 57.1 µM), inactives show at the highest dose activity change, negative = inhibition, usual class: inhibitors; 74,000 tested, 1.4% active; further: on the % scale 0 is the no-effect control and ±100 the full control effect; nearly all actives have a fitted effect of over 55% in size
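Hydroperoxide formed from arachidonic acid (50 uM) by purified human 15hLO-1 (40 nM) oxidizes ferrous iron, and the ferric-xylenol orange complex is read at 573 versus 405 nm. Compounds were preincubated 15 min; reaction ran 6 min at room temperature.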
* = called active by the depositor; [ ] = remark or other dose. Unless noted, the call rests on the fitted dose curve; in most records, active means well fitted curve in the direction sought with a large enough effect; inconclusive means small, poorly fitted or top-dose-only effect, or another doubt; inactive means no such curve, though single readings can be large; an effect the other way counts as inactive or inconclusive. Potency means the concentration at half of the fitted maximal effect.

Screening O=c1c2cc(Cl)ccc2oc2nc3n(c(=O)c12)CCCS3 returned Tau filament bind 12.6µM*, Caspase-1 inhib 0.3%, Casp7 inh -1.0%, DNA Pol III inh 0.3% and ALOX15 inhib -2.5%.
`Oc1ccc(N2CCN(c3ncnc4sc5c(c34)CCC5)CC2)cc1` gave Tau filament bind -19.3%, Caspase-1 inhib -3.3%, DNA Pol III inh -5.7% and ALOX15 inhib 3.16µM*.
Screening O=C(CSc1nnc(-c2ccccc2)o1)N1CCN(c2ccccc2)CC1 returned Tau filament bind 10µM*, Caspase-1 inhib -3.0%, Casp7 inh -7.0%, DNA Pol III inh -6.5% and ALOX15 inhib inconclusive.
For COc1ccc(NC(=O)c2cnn3c(C(F)(F)F)cc(-c4ccco4)nc23)cc1OC the results were Tau filament bind 0.398µM*, Caspase-1 inhib -2.3%, Casp7 inh 0.6%, DNA Pol III inh 1µM* and ALOX15 inhib 4.0%[11.4 µM].
Screening O=C(CCc1nc2ccccc2[nH]1)NCc1ccc2c(c1)OCO2 returned Tau filament bind -12.6%, Caspase-1 inhib 2.0%, Casp7 inh -4.0%, DNA Pol III inh -4.4% and ALOX15 inhib 2.5%.
Screening O=C(Cn1cc2c(n1)CCCCC2)Nc1ccc(F)cc1F returned Tau filament bind -8.1%, Caspase-1 inhib 1.3%, Casp7 inh -0.9%, DNA Pol III inh -5.3% and ALOX15 inhib -1.5%.
`CC(=O)Nc1nc2n(n1)C(c1ccccc1)C=C(c1ccccc1)N2` (stereo unspecified) gave Tau filament bind inactive, Casp7 inh inconclusive, DNA Pol III inh -14.6% and ALOX15 inhib 20µM*.
For CCCc1cc2c(n1CCc1ccc(Cl)cc1)C(C)C1CN(C(=O)c3ccccc3)C(C)(C(=O)OC)C21 (stereo unspecified) the results were Tau filament bind -0.6%, Caspase-1 inhib 0.5%, Casp7 inh -6.7% and DNA Pol III inh 7.4%.
For O=C1c2ccccc2C(=O)N1Cc1ccco1 the results were Tau filament bind 0.2%, Caspase-1 inhib 1.2%, Casp7 inh -1.1%, DNA Pol III inh 2.3% and ALOX15 inhib 3.1%.
For Cn1c(=O)n2n(c1=O)[C@H]1[C@H](O)[C@H]3O[C@@H]3/C(=N/OCc3ccccc3)[C@@H]1CC2 the results were Caspase-1 inhib 2.2%[11.5 µM], Casp7 inh -7.4%[11.5 µM] and ALOX15 inhib 0.3%[11.4 µM].
For O=C(O)c1ccc(Cl)c(S(=O)(=O)Nc2ccccc2F)c1 the results were Caspase-1 inhib 0.7%, Casp7 inh -0.9% and ALOX15 inhib -8.6%.
Cc1ccc(-n2nnnc2SCC(=O)N2c3ccccc3NC(=O)C2(C)C)cc1 was read as Tau filament bind -3.5%, Caspase-1 inhib 2.3%, Casp7 inh 0.6%, DNA Pol III inh 4.2% and ALOX15 inhib -5.9%.
For Cc1nn(-c2ccc(F)cc2F)c2c1-c1nc(N3CCCC3)ncc1CC2 the results were Tau filament bind 134.5%, Caspase-1 inhib -5.3%, Casp7 inh -22.7%, DNA Pol III inh -3.5% and ALOX15 inhib 25.1µM*.
CC(=O)c1cccc(NC(=O)C2CCN(S(=O)(=O)c3c(C)n[nH]c3C)CC2)c1 was read as Tau filament bind 25.1µM*, Caspase-1 inhib -1.6%, Casp7 inh -3.1%, DNA Pol III inh -4.4% and ALOX15 inhib -10.5%.
CCCN(CCC)C[C@@H]1CCCCN1CCNC(=O)N1c2ccccc2C(=O)Nc2cccnc21 was read as Tau filament bind 39.8µM*, Caspase-1 inhib -1.1%, Casp7 inh -1.3%, DNA Pol III inh -2.2% and ALOX15 inhib inconclusive.
C=CCOC(=O)C(C(C)=O)C(NC(=O)OC)c1cccs1 (stereo unspecified) was read as Caspase-1 inhib -1.3%[11.5 µM], Casp7 inh -1.7%[11.5 µM] and ALOX15 inhib 12.9%[11.4 µM].
Screening OCCN1CCN(c2ncnc3nc[nH]c23)CC1 returned Tau filament bind 25.1µM*, Caspase-1 inhib 2.4%, Casp7 inh 0.7%, DNA Pol III inh 0.8% and ALOX15 inhib inconclusive.
`Cn1c(=O)oc2cc(S(=O)(=O)Nc3ccc4c(c3)OCO4)ccc21` gave Tau filament bind 20µM*, Caspase-1 inhib -3.4%, Casp7 inh -9.1%, DNA Pol III inh -3.9% and ALOX15 inhib 6.7%.
`O=C(NCc1ccco1)c1nc2nc(-c3cccs3)cc(C(F)(F)F)n2n1` gave Tau filament bind 25.1µM*, Casp7 inh inconclusive, DNA Pol III inh -13.0% and ALOX15 inhib -13.6%.
`CC(C)(N)C(=O)N[C@@H]1C(=O)N2[C@@H]1SC(C)(C)[C@H]2C(=O)O` gave Tau filament bind 1.8%[11.4 µM], Caspase-1 inhib -2.2%[11.5 µM], Casp7 inh -0.2%[11.5 µM], DNA Pol III inh -14.3%[11.4 µM] and ALOX15 inhib 3.8%[11.4 µM].
For CC(C)(C)c1ccc(S(=O)(=O)/C=C\C#N)cc1 the results were Tau filament bind 24.2%, Caspase-1 inhib -1.7%, Casp7 inh -1.6%, DNA Pol III inh -7.9% and ALOX15 inhib -8.2%.
`COc1ccc(N2CCN(c3nc(NC(C)(C)C)nc(N4CCCCC4)n3)CC2)cc1` gave Tau filament bind 10µM*, Caspase-1 inhib -2.4%, Casp7 inh -0.9%, DNA Pol III inh -3.4% and ALOX15 inhib -7.9%.
Cc1ccco1 was read as Tau filament bind 9.7%, Caspase-1 inhib -0.8%, Casp7 inh -2.0%, DNA Pol III inh -3.8% and ALOX15 inhib -0.1%.
`C=C(CO)[C@H]1Cc2c(ccc3c(=O)c4c(oc23)COc2cc(OC)c(OC)cc2-4)O1` gave Tau filament bind 31.6µM* and DNA Pol III inh -2.9%.
For COc1ccc(N2CCC(CNC(=O)Nc3ccc(OC)cc3OC)C2)cc1 (stereo unspecified) the results were Tau filament bind 20µM*, Caspase-1 inhib -2.5%, Casp7 inh -2.0%, DNA Pol III inh 4.9% and ALOX15 inhib inconclusive.
Screening COC(=O)[C@@H]1C[C@@H]2CC[C@@H](O)C[C@@H]2N1CC1CCCCC1 returned Caspase-1 inhib -3.6% and Casp7 inh -5.1%.
`CCOc1ccc2[nH]c(=O)c(=O)[nH]c2c1` gave Tau filament bind 10µM*, Caspase-1 inhib -2.5%, Casp7 inh -9.9%, DNA Pol III inh -7.8% and ALOX15 inhib 1.5%.
CO/N=C1/c2cc(OC)ccc2O[C@@H](c2cccc(OC)c2)[C@H]1O was read as Caspase-1 inhib -1.1%[11.5 µM], Casp7 inh -0.5%[11.5 µM] and ALOX15 inhib 2.4%[11.4 µM].
`Cc1ccc(/C=C/C2=Cc3c(sc(NC(=O)CSc4n[nH]c(N)n4)c3C#N)C(C)(C)C2)o1` gave Tau filament bind 63.5%, Caspase-1 inhib inconclusive, Casp7 inh inconclusive, DNA Pol III inh -11.0% and ALOX15 inhib 12.6µM*.
COc1cccc([C@@H]2Oc3ccc(OC)cc3/C(=N/O[C@@H](C)c3cn([C@H]4COC[C@H]4O)nn3)[C@@H]2O)c1 was read as Caspase-1 inhib -2.7%[11.5 µM], Casp7 inh -0.5%[11.5 µM] and ALOX15 inhib 8.1%[11.4 µM].

Screens as filed in PubChem BioAssay.
